# Source: PubChem (National Center for Advancing Translational Sciences (NCATS))
# A selection: hits, their analogues and other compounds. The true share with any hit is near 9.2%.
# ELG1 genotoxic: genotoxicity induction in ELG1-luciferase HEK293T cells; HEK293T ELG1-luciferase reporter, luminescence, 16 h; Potency, µM (series often up to 46 µM), for the others: at the highest dose activity change, positive = activation, actives largely listed as activators; 330,000 tested, 1.3% active; AID 504466; further: % of control where 0% means no effect; nearly all actives have a fitted effect of over 60% in size
#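 16 hr compound incubation (37 °C, 5% CO2) of HEK293T cells carrying luciferase-tagged ELG1; luciferase then measured by ONE-Glo luminescence after 30 min at RT.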
# Rab9 prom act: activators of Rab9 promoter | Huh7 Rab9 promoter-luciferase reporter, luminescence, 24 h | Potency, µM (series often up to 9.22 µM), for the others: at the top dose activation, negative = inhibition, actives largely listed as activators | 320,000 tested, 2.8% active; further: % of control where 0% means no effect; nearly all actives have a fitted effect of over 60% in size
#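 Huh7 cells stably carrying a Rab9 promoter-luciferase reporter, 1500 cells per well in OP-MEM I with 10% FBS, treated with compound 24 hours at 37C. Luciferase activity read by luminescence after 10 minutes with Amplite reagent.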
# SMN2 splice up: enhancers of SMN2 splice variant expression; HEK293 SMN2-luciferase splicing reporter, luminescence, 30-36 h; Potency, µM (series often up to 46.1 µM), inactives show at the top dose activity change, positive = activation, most hits filed as activators; 210,000 tested, 2.8% active; further: % of control where 0% means no effect; nearly all actives have a fitted effect of over 55% in size
#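 HEK293 cells carry an SMN2 minigene-luciferase reporter in which exon 7 inclusion puts luciferase in frame. Cells were seeded at 2000 cells/well, attached for 10-12 hours, then exposed to compounds for 30-36 hours at 37C before ONE-Glo luminescence.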
# ELG1 repair inh: blocks ELG1-dependent DNA repair in HEK293T cells | AID 504467 | HEK293T ELG1-luciferase reporter, luminescence, 16 h; DNA damage induced by 5-fluorouridine | 330,000 tested, 2.3% active | Potency, µM (highest dose often 46.1 µM), for inactives: top-dose activity change, negative = inhibition, usual class: inhibitors; further: on the % scale 0 is the no-effect control and ±100 the full control effect; nearly all actives have a fitted effect of over 55% in size
#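 Quantitative HTS, concentration-response format. 2,000 cells/well co-treated with 5-fluorouridine and compound, 16 hr in 5% CO2 at 37 °C; ONE-Glo luminescence read after 30 min.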
# FLuc counter: counter-screen for miR-21 project: firefly luciferase inhibitors or activators | P08659 | purified FLuc, Km substrates, luminescence inhibition | Potency, µM (series often up to 57.5 µM), inactives show at the top dose activity change, negative = inhibition, actives largely listed as inhibitors | 360,000 tested, 6.9% active;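 further: plate controls were vehicle for no effect and reference inhibitor for full effect; nearly all actives have a fitted effect of over 55% in size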
# Target sequence (P08659 whole entry, looked up): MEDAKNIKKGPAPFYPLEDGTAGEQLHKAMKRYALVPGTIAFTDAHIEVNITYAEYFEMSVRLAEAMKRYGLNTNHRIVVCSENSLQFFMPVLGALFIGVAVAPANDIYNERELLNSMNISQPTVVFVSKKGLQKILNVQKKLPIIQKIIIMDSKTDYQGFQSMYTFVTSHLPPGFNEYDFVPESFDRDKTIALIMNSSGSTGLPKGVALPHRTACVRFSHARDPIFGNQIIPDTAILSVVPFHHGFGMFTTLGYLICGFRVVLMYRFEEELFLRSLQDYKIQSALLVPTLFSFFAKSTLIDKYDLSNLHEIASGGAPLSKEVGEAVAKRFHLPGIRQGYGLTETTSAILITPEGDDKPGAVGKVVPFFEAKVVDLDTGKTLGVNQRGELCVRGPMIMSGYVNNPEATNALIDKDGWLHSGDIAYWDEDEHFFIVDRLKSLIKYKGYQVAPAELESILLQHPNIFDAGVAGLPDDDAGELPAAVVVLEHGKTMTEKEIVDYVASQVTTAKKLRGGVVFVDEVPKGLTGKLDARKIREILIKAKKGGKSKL
#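 Purified P. pyralis luciferase, 10 nM final, with Km-level 10 uM D-luciferin and 10 uM ATP in 50 mM Tris acetate pH 7.5, 10 mM Mg acetate, 0.01% Tween-20, 0.05% BSA; 6-point qHTS titration about 60 µM downward; luminescence read.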
# NPC1 prom act: NPC1 promoter activation; Huh7 NPC1 promoter luciferase reporter, 24 h; 320,000 tested, 2.4% active; Potency, µM (top dose mostly 9.22 µM), inactives show at the top dose activation, most hits filed as activators; further: % of control where 0% means no effect; nearly all actives have a fitted effect of over 60% in size
#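 Luminescence read-out of NPC1 promoter-driven luciferase in stably transfected Huh7 cells; compounds delivered in DMSO and left 24 h at 37C, 5% CO2, qHTS titration format.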
# An asterisk follows results filed as active; ? = inconclusive; . = no result given; [ ] = remark or other dose. The call rests on the fitted dose curve; in most records, active means well fitted curve in the direction sought with a large enough effect; inconclusive means small, poorly fitted or top-dose-only effect, or another doubt; inactive means no such curve, though single readings can be large; an effect the other way counts as inactive or inconclusive. Potency means the concentration at half of the fitted maximal effect.
SMILES,ELG1 genotoxic,Rab9 prom act,SMN2 splice up,ELG1 repair inh,FLuc counter,NPC1 prom act
Cc1ccc(C(=O)N/N=C/c2ccc(S(=O)(=O)O)o2)c(Cl)c1,-0.1%,-19.6%,9.2%,22.0%,15.1µM*,-2.4%
O=C(O)/C=C/C(=O)Nc1ccc2c(c1)C(=O)c1ccccc1C2=O,8.8%,12.9%,.,?,16.9µM*,4.8%
O=C(Nc1ccc(OC(F)(F)F)cc1)C1CCCCN1S(=O)(=O)c1ccccc1 (stereo not drawn),0.3%,-1.7%,.,19.2%,-15.7%,-3.2%
O=C(CSCc1cccc(F)c1)N1CCN(c2ccccc2)CC1,13µM*,?,12.6µM*,?,13.5µM*,3.16µM*
O=C(NNC(=O)c1ccccc1F)c1ccco1,-6.3%,17.8%,.,?,-14.1%,17.0%
CCCCn1cnc2cc(NCc3ccccc3Cl)ccc21,.,.,17.6%,.,23.9µM*,.
Cc1onc(-c2ccccc2)c1C(=O)OCC(=O)Nc1ccc(OC(F)(F)F)cc1,-3.8%,-2.3%,.,?,-5.5%,-1.2%
COc1cccc(-n2nc(-c3ccnn3-c3ccc(C)cc3)c(=O)n(C)c2=O)c1,1.6%,2.2%,-11.2%,20.6µM*,-3.1%,-0.3%
O=C(CSCc1ccc(Cl)cc1)N1CCOCC1,10.0%,-4.2%,15.3%,?,?,10.8%
O=C(Nc1ccccc1C(F)(F)F)C1CCN(S(=O)(=O)Cc2ccccc2)CC1,.,.,.,.,-1.6%,.
Cc1ccc(Nc2nc(C)cc(C)n2)c(Br)c1,7.6%,18.6%,4.4%,?,21.3µM*,22.2%
CC(=O)Nc1nnc(SCC(=O)NC2CC2)s1,-0.5%,0.8%,.,10.1%,-0.2%,3.2%
O=C(Nc1ccc2c(c1)OCCO2)c1cccnc1,?,3.98µM*,?,?,?,?
COc1ccc(/C(N)=N/OC(=O)c2ccc3c(c2)OCO3)cc1,?,?,11.2µM*,?,2.13µM*,?
COc1cccc(N=Nc2c(N)[nH][nH]c2=O)c1,?,27.8%,10µM*,?,15.1µM*,25.1%
Cc1ccc(CNC(=O)C(C)n2c(=O)cc(C(F)(F)F)c3c(C)nn(C)c32)cc1 (stereo not drawn),.,.,.,.,-12.6%,.
CCOC(=O)c1cc2nc(-c3ccccc3)cc(C)n2n1,-2.2%,2.1%,.,-4.9%,4.9%,-1.6%
Cc1ccc(CNC(=O)c2cc(=O)c3cc(C)c(C)cc3o2)cc1,.,.,-2.6%,.,-1.8%,.
COC(=O)c1c(-c2cccs2)csc1NC(=O)c1ccc(C)cc1,.,.,.,.,5.36µM*,.
CCOC(=O)NNc1nncc2ccccc12,-6.0%,1.8%,10.9%,-1.8%,-7.9%,0.2%
COc1ccc([N+](=O)[O-])cc1N(CC1CO1)S(=O)(=O)c1ccc(C)cc1 (stereo not drawn),5.4%,1.7%,21.6%,?,1.1%,-5.8%
COCC(=O)Nc1nc2ccc(C)cc2s1,2.06µM*,1.12µM*,10µM*,?,9.53µM*,2.51µM*
CC1=C(C#N)C(=O)NC(=O)/C1=C\c1ccc(-c2ccc(C)cc2[N+](=O)[O-])o1,1.2%,1.3%,-4.3%,-0.4%,26.9µM*,4.0%
O=C(NNC(=O)C1C2C=CC(C2)C1C(=O)O)c1cc(Cl)ccc1O (stereo not drawn),2.8%,-1.6%,.,10.2%,?,-1.6%
O=C1c2ccc(-c3ccc(F)cc3OCc3ccccc3)cc2S(=O)(=O)c2cccc(C(=O)N3CCCC3)c21,-0.2%,-2.1%,.,-27.1%,-0.6%,-2.2%
SMILES,ELG1 genotoxic,Rab9 prom act,SMN2 splice up,ELG1 repair inh,FLuc counter,NPC1 prom act
Cc1ccc(S(=O)Cc2ccc(C(=O)NCc3ccc(OC(C)C)cc3)o2)cc1 (stereo not drawn),.,.,.,.,-10.1%,.
COc1ccc(-n2c(C)c(C)c3c(NCCCO)ncnc32)cc1,13.8%,?,.,?,?,?
CCCN1CCC(NC(=O)Cc2ccc(C)cc2)CC1,3.3%,0.1%,.,6.5%,0.2%,1.6%
CC(NC(=O)Cn1c(NCCO)nc2ccccc21)C1CC2CCC1C2 (stereo not drawn),-5.0%,3.9%,-4.8%,19.0%,-0.9%,-4.1%
Nc1c(-c2ccccc2)cnn1-c1cccc(Cl)c1,?,1.41µM*,.,?,3.38µM*,1.12µM*
COCC1CCN(C(=O)C2CCC(=O)N(C3CCCC3)C2)CC1 (stereo not drawn),5.5%,5.3%,.,?,-13.7%,-3.5%
CN1CCN(CC(=O)N2c3ccccc3Sc3cc4ccccc4cc32)CC1,.,.,-10.8%[9.22 µM],.,.,.
O=C(Cc1csc(NC(=O)Nc2ccc(Cl)cc2)n1)NC1CCCC1,-0.1%,-3.0%,.,4.2%,4.78µM*,16.6%
CN1/C(=C\C(=O)c2cccc([N+](=O)[O-])c2)Sc2ccccc21,9.2µM*,2µM*,.,?,1.35µM*,1.26µM*
CCN(CC(=O)Nc1ccc(NC(C)=O)cc1)C(=O)c1cn(-c2ccccc2)nc1-c1cccs1,-7.3%,-2.6%,.,?,21.3µM*,0.5%
Cc1ccc(O)c(NC(=O)c2noc3c2CCc2ccccc2-3)c1,23.1µM*,?,-50.6%,?,4.6%,?
CC(Oc1ccc(Cl)cc1Cl)c1nc(-c2ccccn2)no1 (stereo not drawn),?,?,28.4%,?,15.1µM*,?
CN(C)c1ccc(/C=C(/NC(=O)c2ccccc2)C(=O)NCCCn2ccnc2)cc1,0.6%,-0.8%,.,10.3%,4.78µM*,-2.9%
Cc1cccc(-c2nsc(SCC(=O)Nc3cc(C)on3)n2)c1,3.4%,5.4%,-7.3%,?,5.4%,2.4%
Cc1cc(NC(=O)COC(=O)C2CCN(C(=O)c3ccc(Cl)cc3)CC2)no1,-0.5%,0.7%,-0.4%,-3.2%,0.8%,-1.6%
Cc1cccc(/N=C/c2c(O)c3ccccc3oc2=O)n1,6.8%,2.3%,37.1%,-8.7%,5.36µM*,-1.3%
CC(C(=O)Nc1ccc(OC(F)(F)F)cc1)N1Cc2ccccc2C1=O (stereo not drawn),.,.,.,.,-6.9%,.
CC(C)C[C@@H](CC(=O)N[C@@H](CCC(=O)O)CC(=O)O)NC(=O)[C@@H]1CNCC[C@H]1NC(=O)C[C@H](CCCN)NC(=O)C[C@H](Cc1ccccc1)NC(=O)[C@@H]1CNCC[C@H]1N,.,.,6.5%,.,.,.
O=C(/C=C/c1cccs1)Nc1scc(-c2ccccc2)c1C(=O)O,?,1.12µM*,11.2µM*,?,3.79µM*,1.41µM*
Cc1cc(CNC(=O)c2cccc(OC3CCN(S(=O)(=O)N(C)C)CC3)c2)on1,12.1%,?,.,?,15.1µM*,3.55µM*
CCOc1ccc2nc(NC(=O)CS(=O)(=O)c3ccc(C)cc3)sc2c1,12.6%,0.6%,9.0%,-6.8%,21.3µM*,6.0%
O=C(COc1ncnc2ccccc12)Nc1ccc(Cl)c(S(=O)(=O)N2CCOCC2)c1,-1.0%,-4.0%,.,?,5.2%,-3.2%
